{"source": "PubChem BioAssay AID430", "about": "(Sanford-Burnham Center for Chemical Genomics, 2006)", "note": "Screen size: about 63,000 compounds; about 1,100 (1.7%) were called active. No stated cut-off is given here; in the data, active means cytotoxicity above about 50%; inactive means the rest. Only a selection was taken, and actives are over-represented in it overall. Potency and affinity values are given separately.", "data": [{"test": "cytotoxicity in HPDE-C7 cells, cell-based, fluorescence, HTS (AID 430);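 further: cells exposed to compound for 48 hours before viability readout; 0% = vehicle and 100% = reference cytotoxic drug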", "settings": "HPDE-C7 pancreatic duct cells viability, at 10 µM, active compounds read high", "values": [{"molecule": "Cc1cccc(-n2nnc(C(=O)Nc3ccc(F)cc3)c2N)c1", "cytotoxicity": "15.2% (inactive)"}, {"molecule": "N#CC1=C2SCN(c3ccccc3)CN2C(=O)CC1c1cccs1", "note": "(stereo unspecified)", "cytotoxicity": "-3.1% (inactive)"}, {"molecule": "O=C(Nc1ccc(-c2nc3ncccc3o2)cc1)c1ccco1", "cytotoxicity": "1.1% (inactive)"}, {"molecule": "C=CCn1c(SCC(=O)NCCOC)nc2scc(-c3ccco3)c2c1=O", "cytotoxicity": "-6.7% (inactive)"}, {"molecule": "CCOC(=O)CCNC(=O)CNC(=O)OCc1ccccc1", "cytotoxicity": "-3.8% (inactive)"}, {"molecule": "Clc1ccc(SCCn2ccnc2)cc1", "cytotoxicity": "-0.3% (inactive)"}, {"molecule": "Cc1ccc2[nH]c3c(c2c1)CCC3=O", "cytotoxicity": "-7.5% (inactive)"}, {"molecule": "O=C1Cc2ccccc2N1c1ccccc1", "cytotoxicity": "-6.3% (inactive)"}, {"molecule": "CCOc1ccc(NS(=O)(=O)c2ccc(NS(C)(=O)=O)cc2)cc1", "cytotoxicity": "-4.7% (inactive)"}, {"molecule": "CC(C)C1N(S(=O)(=O)c2ccccc2)CCN1S(=O)(=O)c1ccccc1", "cytotoxicity": "2% (inactive)"}, {"molecule": "CCn1c(COc2ccccc2C)nnc1SCC(=O)N1CCC(C)CC1", "cytotoxicity": "-9.2% (inactive)"}, {"molecule": "COc1ccc(C(O)c2coc3ccc(O)c(CN(C)C)c23)cc1", "note": "(stereo unspecified)", "cytotoxicity": "8.4% (inactive)"}, {"molecule": "O=C(Nc1cccc2ncccc12)c1cccnc1", "cytotoxicity": "-4.6% (inactive)"}, {"molecule": "COc1ccc2c(c1)c1ncnc(N3CCN(Cc4ccc5c(c4)OCO5)CC3)c1n2C", "cytotoxicity": "54.9% (active)"}, {"molecule": "Cc1ccc(-c2nnn(CC(=O)N(Cc3cccs3)C(C(=O)NC3CCCC3)c3ccco3)n2)o1", "note": "(stereo unspecified)", "cytotoxicity": "80.5% (active)"}, {"molecule": "COCCOC(=O)C1=C(C)NC(=O)NC1c1ccc(OC(=O)c2ccco2)c(OC)c1", "note": "(stereo unspecified)", "cytotoxicity": "-1.8% (inactive)"}, {"molecule": "Cc1ccccc1N(C)S(=O)(=O)c1ccc2[nH]cc(C(=O)NCC3CCCO3)c(=O)c2c1", "note": "(stereo unspecified)", "cytotoxicity": "-13.7% (inactive)"}, {"molecule": "CC1CCCN(c2ncnc3c2cnn3-c2ccccc2)C1", "note": "(stereo unspecified)", "cytotoxicity": "-9.4% (inactive)"}, {"molecule": "Cn1c(=O)c2c(nc(Oc3ccccn3)n2C)n(C)c1=O", "cytotoxicity": "-12.5% (inactive)"}, {"molecule": "O=C(O)C1CC(=O)N(c2ccc(F)cc2)C1", "note": "(stereo unspecified)", "cytotoxicity": "-16.5% (inactive)"}, {"molecule": "Cc1c(C(=O)NCCc2ccccc2)oc2ccc(S(=O)(=O)N3CCOCC3)cc12", "cytotoxicity": "-7.6% (inactive)"}, {"molecule": "COc1ccc(S(=O)(=O)n2nc(OC(=O)c3ccccc3)cc2N)cc1", "cytotoxicity": "1.9% (inactive)"}, {"molecule": "COc1ccc(C)cc1NC(=O)c1nnn(Cc2cc(C)ccc2C)c1N", "cytotoxicity": "7.5% (inactive)"}, {"molecule": "COc1ccc(C(=O)CSc2nnc(-c3ccc(C)cc3)o2)cc1", "cytotoxicity": "-8.2% (inactive)"}, {"molecule": "CC(=O)c1sc(Nc2nc3ccc(F)cc3s2)nc1C", "cytotoxicity": "58.8% (active)"}, {"molecule": "CCOCCSC1=C(C#N)C(c2cccs2)C(C(C)=O)=C(C)N1", "note": "(stereo unspecified)", "cytotoxicity": "4.5% (inactive)"}, {"molecule": "Cc1cccc2cc(CN(Cc3ccco3)C(=O)c3cccs3)c(=O)[nH]c12", "cytotoxicity": "-11.9% (inactive)"}, {"molecule": "CCOC(=O)N1CCN(C(=O)c2cc3sccc3n2C)CC1", "cytotoxicity": "-9.1% (inactive)"}, {"molecule": "CC(=O)Nc1ccc(-c2cn3ccsc3n2)cc1", "cytotoxicity": "10.2% (inactive)"}, {"molecule": "CCCc1nc(N2CCCC2)c(C#N)c2c1CCCC2", "cytotoxicity": "51.6% (active)"}, {"molecule": "CC1CCN(S(=O)(=O)c2ccc(NC(=O)c3cccs3)cc2)CC1", "cytotoxicity": "19.6% (inactive)"}, {"molecule": "CN(C)C(=O)N1CCN(C(=O)c2ccccc2Sc2ccccc2C#N)CC1", "cytotoxicity": "-6.6% (inactive)"}, {"molecule": "COc1ccc(OC)c(C2C=C(c3ccc(C)c(C)c3)Nc3nnnn32)c1", "note": "(stereo unspecified)", "cytotoxicity": "10.4% (inactive)"}, {"molecule": "O=C(Nc1ccc2c(c1)OCO2)C1CC(c2ccccc2Cl)=NO1", "note": "(stereo unspecified)", "cytotoxicity": "5.2% (inactive)"}, {"molecule": "Nn1c(SCC(=O)NCc2ccccc2)nnc1C1CC1", "cytotoxicity": "6.6% (inactive)"}, {"molecule": "Cc1ccc(O)c(-c2cc(C(=O)Nc3ccc(S(=O)(=O)N4CC(C)OC(C)C4)cc3)[nH]n2)c1", "note": "(stereo unspecified)", "cytotoxicity": "-29.9% (inactive)"}, {"molecule": "Cc1cc(N2C(=O)C(=O)/C(=C(/O)c3ccc(Cl)cc3)C2c2cccc(Br)c2)no1", "note": "(stereo unspecified)", "cytotoxicity": "56.2% (active)"}, {"molecule": "CCOc1ccc(OC(=O)c2cccnc2)cc1", "cytotoxicity": "4.1% (inactive)"}, {"molecule": "CC(=O)N1CCN=C1SCc1ccccc1", "cytotoxicity": "3% (inactive)"}, {"molecule": "Cc1ccc(OCc2nc(-c3ccccn3)no2)c(Br)c1", "cytotoxicity": "12.5% (inactive)"}, {"molecule": "Cc1ccc(-n2ncc3c(=O)n(Cc4ccccn4)cnc32)cc1C", "cytotoxicity": "8.3% (inactive)"}, {"molecule": "CCC(C)N(C(=O)Cn1nnc2ccccc21)C(C(=O)NCc1ccco1)c1cccc(OC)c1", "note": "(stereo unspecified)", "cytotoxicity": "-10.2% (inactive)"}, {"molecule": "CCOC(=O)Cn1nc(-c2ccc(Cl)cc2)cc1N", "cytotoxicity": "10.3% (inactive)"}, {"molecule": "CC1(C)CC(=O)C2=C(C1)N(c1cccc(O)c1)C1=C(C2)C(=O)CC(C)(C)C1", "cytotoxicity": "59.8% (active)"}, {"molecule": "O=C(Cn1nnc(-c2ccccc2NC(=O)c2cccs2)n1)Nc1ccccc1", "cytotoxicity": "-6.9% (inactive)"}, {"molecule": "CCc1ccccc1-n1cnc2cc(C(=O)O)ccc21", "cytotoxicity": "-20.8% (inactive)"}, {"molecule": "O=C(Nc1ccc(N2CCOCC2)cc1)C1CCCN(S(=O)(=O)c2ccccc2)C1", "note": "(stereo unspecified)", "cytotoxicity": "0.2% (inactive)"}, {"molecule": "COc1ccc(S(=O)(=O)NCCc2csc(C)n2)cc1C", "cytotoxicity": "0.1% (inactive)"}, {"molecule": "CCc1nnc(NC(=O)CSc2nnc(-c3ccccc3OC)n2-c2ccccc2)s1", "cytotoxicity": "-8.7% (inactive)"}, {"molecule": "CCOC(=O)N1CCN(S(=O)(=O)c2ccc(F)cc2)CC1", "cytotoxicity": "-1.6% (inactive)"}, {"molecule": "NC1=NC(c2cn(-c3ccccc3)nc2-c2cccs2)n2c(nc3ccccc32)N1", "note": "(stereo unspecified)", "cytotoxicity": "54.9% (active)"}, {"molecule": "FC(F)(F)c1cc(-c2ccco2)nc(-n2nc(C(F)(F)F)cc2C2CC2)n1", "cytotoxicity": "5.7% (inactive)"}, {"molecule": "CCCn1c(SCC(=O)Nc2cccc(C)n2)nnc1-c1ccco1", "cytotoxicity": "-2% (inactive)"}, {"molecule": "C=CCN1C(=O)C2(c3ccccc31)C1CCCC=C1C(C#N)=C(N)C2(C#N)C#N", "note": "(stereo unspecified)", "cytotoxicity": "-22.1% (inactive)"}, {"molecule": "CCc1c(C)nc2ncnn2c1NCCc1ccc(OC)cc1", "cytotoxicity": "64.9% (active)"}, {"molecule": "COc1ccc(CNc2oc(COc3ccccc3)nc2C#N)cc1", "cytotoxicity": "0.5% (inactive)"}, {"molecule": "O=c1oc(-c2cccs2)nc2sc3c(c12)CCC3", "cytotoxicity": "28.2% (inactive)"}, {"molecule": "CCOC(=O)CC(=O)CSc1nc(N)c(C#N)c(-c2ccc(F)cc2)c1C#N", "cytotoxicity": "5.6% (inactive)"}, {"molecule": "CC(C)(C)NC(=O)CSc1nsc(SCC(=O)NC(C)(C)C)c1C#N", "cytotoxicity": "1.2% (inactive)"}, {"molecule": "CC(O)C(=O)NCCOCCOCCNC(=O)C(C)O", "note": "(stereo unspecified)", "cytotoxicity": "-5.5% (inactive)"}, {"molecule": "Cc1cccc(Nc2nc(NC(C)C)nc(Oc3ccc(=O)n(C)n3)n2)c1", "cytotoxicity": "-11.3% (inactive)"}, {"molecule": "Cn1c(=O)cc(OCC(=O)N2CCCc3ccccc32)c2ccccc21", "cytotoxicity": "-9.1% (inactive)"}, {"molecule": "Cn1c(NCCCN2CCOCC2)nc2c1c(=O)n(Cc1ccc(Cl)c(Cl)c1)c(=O)n2C", "cytotoxicity": "44% (inactive)"}, {"molecule": "COCCOC(=O)c1[nH]c2c(c1C)C(=O)CC(c1ccco1)C2", "note": "(stereo unspecified)", "cytotoxicity": "60.3% (active)"}, {"molecule": "COc1ccc(-n2nnnc2SCC(=O)c2cc3ccccc3o2)cc1", "cytotoxicity": "-1.1% (inactive)"}, {"molecule": "Cc1nn(C(C)(C)C)c(OC(=O)c2ccc3c(c2)OCO3)c1S(=O)(=O)c1ccccc1", "cytotoxicity": "60.9% (active)"}]}]}
